Key:
Test in all cases: PBM binding z-score (relative to random genomic background probes); higher = stronger binding; sequences stand for … in GC…GCGATTGACAGCGTAGAATGAAGG
[1] = system: RARb homodimer (NR concentration 270 nM)
Summary of the method: (§1)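 For binding z-scores, the reference was random background probes on custom Agilent 4×180K protein-binding microarrays. These arrays were incubated 1 h with ligand-free nuclear receptor dimers in PBS pH 7.4, 2% milk, 0.02% Triton X-100, 1 mM DTT, 0.2 mg/mL BSA and 0.4 mg/ml salmon testes DNA. Fluorescence was scanned after antibody detection of each partner (one per run) and regression-normalized.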

[2] = system: RARg:RXRa (NR concentration 270 nM, RXRa partner concentration 90 nM)
Summary of the method: as §1

[3] = system: RARg homodimer (NR concentration 270 nM)
Summary of the method: as §1

[4] = system: RXRa DBDmut IVT, anti-RXR (DBD mutation: RXRa K156A/R161A, NR concentration 90 nM)
Summary of the method: as §1

[5] = system: RXRa homodimer (NR concentration 180 nM)
Summary of the method: as §1

[6] = system: THRa:RXRa (NR concentration 90 nM, RXRa partner concentration 90 nM)
Summary of the method: as §1

[7] = system: THRa homodimer (NR concentration 90 nM)
Summary of the method: as §1

[8] = system: VDR homodimer (NR concentration 270 nM)
Summary of the method: as §1

Sequence	PBM binding z-score [1]	PBM binding z-score [2]	PBM binding z-score [3]	PBM binding z-score [4]	PBM binding z-score [5]	PBM binding z-score [6]	PBM binding z-score [7]	PBM binding z-score [8]
CCTGACAGGTGAGAAGGTAACTCAGCCTCGATTA	0.33	0.701	0.393	-0.0911	0.509	0.346	-0.0701	-0.656
CAAACTAGGGCACAGAGGTCAAAGTCCGTGCGTA	4.61	5.79	5.63	2.66	5.91	3.79	1.32	5.23
ATCTCGAGGTAAAAGTTCAGTGAATCCCGAGGAT	2.35	2.35	1.86	0.47	2.58	1.99	0.159	0.883
ACTAGTTGGTCAGTTGAGGTCACACACAATTCGG	4.23	3.87	4.02	1.51	4.05	5.15	5.39	4.05
CCTTGCAGGCCAGGGTCACTCAAGCATTTCGCTT	2.93	3.21	2.83	0.484	3.43	2.76	1.07	1.18
GCTTGTAGATCAAGGTTTAGAAAGACTAAGCTAA	-0.764	-0.251	-0.299	-0.0471	-0.469	-0.36	-0.736	-0.186
GCTTTTAGTTGAAAGGGCAACCGAATGATTCTCG	1.78	1.2	1.29	0.971	1.06	0.54	-0.708	-0.32
